Bioassay records deposited in PubChem BioAssay by Broad Institute.
C2C12 statin – suppressors of statin myotoxicity in C2C12 myotubes, primary screen, cell-based, single point, plate reader. rescue of ATP level, % at 7.49 µM. 330,000 tested, 0.78% active. C2C12 myotubes + simvastatin, ATP luminescence, 48 h; scaled: DMSO 0, geranylgeraniol control 100;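 active = mean ATP rescue above about 67%, or every replicate alone reaching that limit, limit read from the data, passing the limit was not always enough; inconclusive = no clear call, values can overlap the other calls; inactive = mean under the limit and some replicate under it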;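 note: myotubes were challenged with 10 µM simvastatin during compound exposure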
esBAF inh – Bmi1 luciferase reporter increase in mESCs, primary screen, esBAF inhibitor project, mouse ES cells, Bmi1 luciferase knock-in, single point | AID 602393, 2012 | reporter increase, % at 12.5 µM | 24 h; 100% = twice the neutral-well signal | 350,000 tested, 2% active; in the data active = activation above about 40%; inconclusive = no clear call, values can overlap the other calls;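 note: 0% = median of the plate's neutral control wells and 100% = double that signal; a rise in the Bmi1 reporter signal indicates esBAF inhibition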
Wnt act – Wnt/beta-catenin pathway activators, primary screen, cell-based, plate reader, single point; Wnt/beta-catenin reporter cell assay, activator; activation, % at 9.35 µM; 300,000 tested, 1.2% active; AID 743398, 2014; in the data active = activation above about 30%, passing the limit was not always enough; inconclusive = no clear call, values can overlap the other calls;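 note: 0% = neutral control wells and 100% = positive control wells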
MITF act – activators of MITF-driven TRPM1 promoter reporter, primary screen, cell-based, SK-MEL-5, luciferase, single point; SK-MEL-5 TRPM1-promoter luciferase, 24 h; % of positive control, neutral wells = 0; activation, % at 12.5 µM; 300,000 tested, 0.75% active;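 active = mean activation of at least 80% with every replicate also reaching 80%; inconclusive = mean reaches 80% but some replicate falls short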;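 note: 0% = neutral control wells and 100% = parthenolide positive control wells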
Starred values were filed as active, the others as inactive. This is a sample that favours compounds with a hit; in the whole collection about 3% have one here.

For C[C@H]1CN([C@@H](C)CO)C(=O)c2cc(-c3ccc(C#N)cc3)cnc2O[C@@H]1CN(C)Cc1ccccn1 the results were C2C12 statin -4 and esBAF inh -2.
Screening Cc1ccc(S(=O)(=O)N(C)CC(=O)N2CCCCCCC2)cc1 returned C2C12 statin 7, esBAF inh -8, Wnt act 5 and MITF act 2.
Screening CN1/C(=C\C=C2/C(=O)Oc3ccccc3C2=O)C(C)(C)c2ccccc21 returned Wnt act 52*.
`O=C(Nc1ccccc1C(=O)O)c1ccccc1` gave C2C12 statin 4, esBAF inh 5 and MITF act 7.
`Nn1c(SCc2c(F)cccc2F)nnc1-c1ccccn1` gave C2C12 statin 9, esBAF inh inconclusive and Wnt act 43*.
COc1ccc(S(=O)(=O)N[C@H]2C=C[C@H](CC(=O)N3CCc4ccccc4C3)O[C@@H]2CO)cc1 was read as C2C12 statin 11 and esBAF inh 1.
For CC(=O)N1CCN(c2nc3ccc(Br)cc3s2)CC1 the results were C2C12 statin 3, esBAF inh 54*, Wnt act 23 and MITF act 79.
For Cc1cc(C)n2c(Nc3ccc4c(c3)OCCO4)c(-c3ccc(C)o3)nc2n1 the results were C2C12 statin 25, esBAF inh 83*, Wnt act 24 and MITF act 19.
For COc1ccc(C(CNC(=O)c2ccc(N3CCCC3=O)cc2)N(C)C)cc1 (stereo unspecified) the results were C2C12 statin 84*, esBAF inh 17 and MITF act 5.
Screening O=C(O)c1c2c(nc3ccc(S(=O)(=O)N4CCC(C(=O)NCc5ccccc5Cl)CC4)cc13)CCCC2 returned C2C12 statin 77*, esBAF inh -7, Wnt act 0 and MITF act -4.
Clc1ccc(-c2nnc(C3CCCCC3)o2)cc1 was read as C2C12 statin 123*, esBAF inh 37, Wnt act 27 and MITF act 38.
Nc1c(-c2ccc(Cl)cc2)cnn1-c1ccccc1 was read as C2C12 statin -34, esBAF inh 31, Wnt act inconclusive and MITF act 92*.
`COc1ccc(CC(=O)O/N=C(\N)c2ccccn2)cc1OC` gave C2C12 statin 4, esBAF inh 6, Wnt act 5 and MITF act 4.
For CCOc1ccc(C(=O)N2CCCC2)cc1OC the results were C2C12 statin -18, esBAF inh 0, Wnt act 34* and MITF act -11.
For Fc1cccc2sc(Nc3nc4cc5c(cc4s3)OCO5)nc12 the results were C2C12 statin -4, esBAF inh 96*, Wnt act 14 and MITF act 70.
Screening CCOC(=O)c1sc(SC)c2c1CCC/C2=N/OC returned C2C12 statin 0, esBAF inh -3, Wnt act -3 and MITF act -15.
For CCN(CC)C(NC(=O)Cc1ccccc1)C(Cl)(Cl)Cl (stereo unspecified) the results were C2C12 statin 1, esBAF inh -4, Wnt act 40* and MITF act 8.
Screening CO[C@H]1CN(C)C(=O)c2cc(NC(=O)C3CCOCC3)ccc2OC[C@H](C)N(C(=O)c2ccccc2)C[C@H]1C returned C2C12 statin -3 and esBAF inh 0.
Screening COc1cccc(S(=O)(=O)N(C)C[C@@H]2Oc3ncc(C#Cc4ccc(F)cc4)cc3C(=O)N([C@H](C)CO)C[C@@H]2C)c1 returned C2C12 statin 0 and esBAF inh -1.
Screening O=C(COC(=O)c1cccs1)NCc1ccccc1 returned C2C12 statin 5, esBAF inh -3 and MITF act 7.
CCOC(=O)/C(C#N)=C1/C=CN(c2ccccc2)C=N1 was read as esBAF inh 37, Wnt act 5 and MITF act 59.
COc1c(CC=C(C)C)c(O)cc2oc(=O)c3c4ccc(O)cc4oc3c12 was read as C2C12 statin 13 and esBAF inh 7.
Cc1c(C(=O)NCc2cccs2)oc2ccc(S(=O)(=O)N3CCOCC3)cc12 was read as C2C12 statin -8, esBAF inh -1, Wnt act -4 and MITF act 5.
For Cc1ccc(NC(=O)c2nnn(-c3ccc4c(c3)OCCO4)c2N)cc1 the results were C2C12 statin -6, esBAF inh 70*, Wnt act 15 and MITF act 99*.
Cc1ccc(CCNc2ccc3ccccc3c2)cn1 was read as C2C12 statin 94*, esBAF inh 16, Wnt act -1 and MITF act 17.
O=C(NCCCn1cccn1)c1cc(COc2ccccc2)on1 was read as C2C12 statin -1, esBAF inh 82* and Wnt act inconclusive.
Cc1ccc(NC(=O)CO/N=C(\N)c2ccccc2)cc1C was read as C2C12 statin 95*, Wnt act -2 and MITF act 10.
Screening COc1ccc(-n2nc(C(=O)NCC(=O)N3CCN(c4ccccc4F)CC3)c3ccccc3c2=O)cc1OC returned C2C12 statin 3, esBAF inh 30, Wnt act 4 and MITF act 71.
O=C(NC1CCN(C(=O)NCc2ccccc2)CC1)c1ccco1 was read as C2C12 statin 101*, esBAF inh 2 and MITF act -11.
For CC(C)=CC(=O)Nc1nnc(-c2ccccc2)s1 the results were C2C12 statin 14, esBAF inh 13, Wnt act 21 and MITF act 53.
O=C(Nc1ccccc1)c1cc(C2CCCN(C(=O)c3cccs3)C2)on1 (stereo unspecified) was read as C2C12 statin 4, esBAF inh 56* and Wnt act 34*.
Screening Fc1ccccc1COc1ccc(-c2nnn(Cc3ccccc3F)n2)cc1 returned C2C12 statin 120*, esBAF inh 3, Wnt act -2 and MITF act 17.
`O=C(NCCc1cccs1)C1CC(c2c(Cl)cccc2Cl)=NO1` (stereo unspecified) gave C2C12 statin -7, esBAF inh 80*, Wnt act 6 and MITF act 16.
For Nc1c(-c2ccc(Cl)cc2)cnc2c(-c3ccccc3)cnn12 the results were C2C12 statin -22, esBAF inh 25, Wnt act 36* and MITF act 75.
Screening Cc1ccccc1/C=N/Nc1nc2ccccc2[nH]1 returned Wnt act 8 and MITF act 34.
`CC(=O)Nc1ccc(N=Nc2c(C)[nH]n(C(N)=S)c2=O)cc1` gave C2C12 statin 4, esBAF inh 49*, Wnt act 13 and MITF act 6.
Screening O=C(Nc1ccc2c(c1)[C@H]1C[C@@H](CC(=O)N3CCCCC3)O[C@@H](CO)[C@H]1O2)c1cccnc1 returned C2C12 statin 2 and esBAF inh -3.
For C[C@@H]1CCCCO[C@@H](CN(C)Cc2ccccc2)[C@@H](C)CN([C@@H](C)CO)C(=O)c2cc(NC(=O)Cc3ccccc3)ccc2O1 the results were esBAF inh 2.
`COc1ccc(CN(C)C[C@@H]2Oc3ccc(NC(=O)C4CCCCC4)cc3CC(=O)N([C@H](C)CO)C[C@@H]2C)cc1` gave C2C12 statin -12 and esBAF inh 0.
For CCNC(=O)C[C@@H]1CC[C@@H]2[C@H](COc3ccc(NC(=O)Nc4ccccc4OC)cc3C(=O)N2C)O1 the results were C2C12 statin -6 and esBAF inh 5.
